# LmPK inh: LmPK (Leishmania mexicana) enzyme inhibition | hit rate 0.37% among 290,000 | Q27686 | purified LmPK, Kinase-Glo ATP luminescence, 1 h | Potency, µM (top dose mostly 57.5 µM), for the others: at the highest dose activity change, negative = inhibition, hits mostly inhibitors; active means well fitted curve in the direction sought with a large enough effect; an effect the other way counts as inactive or inconclusive; further: potency means the concentration at half of the fitted maximal effect; on the % scale 0 is the no-effect control and ±100 the full control effect
# Target sequence (Q27686 whole entry, looked up): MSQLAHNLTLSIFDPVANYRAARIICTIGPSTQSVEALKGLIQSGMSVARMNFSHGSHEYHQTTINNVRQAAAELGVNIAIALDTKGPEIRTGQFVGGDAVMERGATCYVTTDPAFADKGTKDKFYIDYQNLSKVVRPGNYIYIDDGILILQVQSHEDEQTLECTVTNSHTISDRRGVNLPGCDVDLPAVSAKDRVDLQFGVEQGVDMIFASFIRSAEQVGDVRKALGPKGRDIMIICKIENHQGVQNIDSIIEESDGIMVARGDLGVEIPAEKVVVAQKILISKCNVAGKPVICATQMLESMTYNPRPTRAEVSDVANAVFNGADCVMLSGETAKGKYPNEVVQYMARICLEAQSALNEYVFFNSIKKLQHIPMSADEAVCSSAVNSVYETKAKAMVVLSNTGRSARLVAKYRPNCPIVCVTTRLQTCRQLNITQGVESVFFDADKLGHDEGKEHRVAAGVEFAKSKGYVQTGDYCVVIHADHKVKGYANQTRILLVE
#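 qHTS format; LmPK 0.1 nM; substrates PEP 0.5 mM and ADP 0.1 mM. One-hour room-temperature incubation, then coupled luciferase luminescence; 0.5 nM enzyme wells mark activation.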
# NS1 function inh: inhibitors of influenza NS1 protein function; hit rate 0.4% among 270,000; Potency, µM (highest dose often 46.1 µM), without a hit: at the highest dose activity, positive = more growth; further: potency means the concentration at half of the fitted maximal effect; actives are rising curves; nearly all actives have a fitted effect of over 50% in size
#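 S. cerevisiae expressing influenza A NS1, grown in glucose, washed, then diluted 1:100 into pH 6.0 -URA galactose medium with 23 nl compound. Growth recovery read as OD600; NS1-free strain serves as control.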
# Tb PYK inh: T. brucei pyruvate kinase inhibition; hit rate 0.12% among 410,000; TbPYK enzyme, Kinase-Glo Plus ATP luminescence, 45 min; Potency, µM (doses to about 76.8 µM), for the others: at the top dose activity, negative = inhibition, hits mostly inhibitors; Q57TT1; active means well fitted curve in the direction sought with a large enough effect; an effect the other way counts as inactive or inconclusive; further: potency means the concentration at half of the fitted maximal effect; on the % scale 0 is the no-effect control and ±100 the full control effect; nearly all actives have a fitted effect of over 50% in size
#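 ADP (130 uM final) triggers the TbPYK reaction after compound addition; incubation is 45 min at room temperature. Kinase-Glo Plus is then added and luminescence imaged. Normalized data are fitted to concentration-effect curves.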
# Shiga toxin inh: inhibitors of Shiga toxin in Vero cells | inhibition, % at 38.7 µM | AID 2315 | hit rate 9.2% among 290,000 | Vero cells, Shiga toxin protein synthesis inhibition reporter; in the data active means inhibition mostly above about 28%, no sharp cut-off; inactive means mostly below about 43%; further: 0% is about no effect
# CHX counter: counter-screen for Shiga toxin inhibitors: cycloheximide protein synthesis inhibition; cell reporter, cycloheximide protein synthesis inhibition counterscreen; max response, %; hit rate 12% among 300,000; in the data active means max response mostly above about 13%, no sharp cut-off; inactive means mostly below about 14%; further: read at 38.3 µM for the half of the compounds with a filed dose; 0% is about no effect
# SARS PLpro yeast: inhibitors of SARS-CoV papain-like protease in yeast; S. cerevisiae expressing SARS-CoV PLpro, growth rescue; Potency, µM (titrated, usually from 32.9 µM), for inactives: at the highest dose activity, positive = growth rescue, hits mostly activators; hit rate 0.19% among 330,000; AID 485353; further: potency means the concentration at half of the fitted maximal effect; 0% is about no effect; nearly all actives have a fitted effect of over 55% in size
# The depositor's hits bear a star; ? = inconclusive; nt = not tested or not shown; + = active, no number; [ ] = remark or other dose. The full list was thinned out, with hits kept by preference. Unless noted, the call rests on the fitted dose curve.
SMILES,LmPK inh,NS1 function inh,Tb PYK inh,Shiga toxin inh,CHX counter,SARS PLpro yeast
CN(C(=O)c1ccc2c(c1)CCN2S(C)(=O)=O)c1ccccc1,0%,-2%,-6%,10,-3,-1%
Cc1ccc(-n2nc(C)c3c(C)cc(=O)[nH]c32)cc1,1%,1%,7%,32,21*,2%
CCCCC(=O)N1CCN(c2nc(-c3ccc(F)cc3)cs2)CC1,-1%,?,5%,10,7,0%
CCn1c(SCC(=O)Nc2ccccc2F)nnc1-c1cnccn1,-1%,6%,-2%,8,10,24%
COc1ccc(/C=C/C(=O)C2C(=O)C=C(C)OC2=O)cc1O (configuration not stated),16µM*,-1%,-8%,13,17*,-36%
CC(=O)N1N=C(c2ccc(C)cc2)OC1c1ccc(Br)cc1 (configuration not stated),4%,4%,4%,30,17*,1%
COc1ccc(-c2cc(=O)c3cc(OCC(=O)OC(C)C)ccc3o2)cc1,nt,nt,7%,nt,nt,nt
O=C1CCCCN1CCc1c[nH]c2ccccc12,3%,9%,-9%,+,25*,10%
CCc1ccccc1NC(=O)CSc1nnc(CC)c(CC)n1,nt,nt,-3%[15.4 µM],nt,nt,nt
CCOC(=O)c1sc(N/N=C/c2ccccc2)nc1C,-1%,-5%,?,34*,85*,-8%
Cc1c(C(=O)Nc2ccccc2)oc2c1C(=O)CC(C)(C)C2,0%,-98%,-4%,82*,33*,-11%
C[C@]12CC[C@@H]3c4ccc(OC(=O)N(CCCl)CCCl)cc4CC[C@@H]3[C@H]1CC[C@@H]2OP(=O)(O)O,nt,nt,3%,nt,nt,nt
CC(C)c1cc(-c2n[nH]c(=S)n2Cc2ccccc2)cs1,?,17%,?,-10,-3,4%
CCN(CC)c1ccc(-c2nc(-c3ccccn3)no2)cc1[N+](=O)[O-],nt,nt,-4%,nt,nt,nt
CC(C)CCNC(=O)CN(C(=O)CCC(=O)Nc1nccs1)c1ccc2c(c1)OCCO2,-1%,6%,0%,68*,35*,1%
Cc1nn2c(-c3cccnc3)ccnc2c1-c1ccccc1,5%,5%,2%,41*,25*,-5%
CCOc1ccccc1C(=O)Nc1c(NC)c2ccccc2oc1=O,nt,nt,2%,nt,nt,nt
Cc1ccc(NC(=O)c2sc3ccccc3c2Cl)nc1,-22%,-12%,-10%,65*,43*,1%
Cc1ccc(C)c(CN2C(=O)c3ccccc3S(=O)c3ccc(C(=O)NCc4ccccc4Cl)cc32)c1 (configuration not stated),nt,nt,-11%,nt,nt,nt
COc1ccc(C(=O)Nc2ccc3[nH]ncc3c2)cc1OC,1%,-8%,5%,38,14,-4%
O=C1NC[C@H](CCCCN2CCN(CCc3ccccc3)C(=O)C2=O)N(CCc2ccccc2)C1=O,nt,nt,-4%,nt,nt,nt
CC(=O)c1ccc(OCc2cc(C(=O)N3CCCCC3c3cccnc3)no2)cc1 (configuration not stated),0%,-57%,0%,81*,54*,-11%
C[N+](C)(C)CCCSc1nc2ccccc2[nH]1,nt,-1%,nt,nt,nt,nt
COc1ccc(COc2cccnc2N)cc1,-12%,-2%,-4%,56*,35*,2%
Cc1ccc(S(=O)(=O)/N=C(/Nc2ccc([N+](=O)[O-])cc2)c2ccccc2)cc1,5%,4%,6%,-7,5,0%
COc1cc(/C=N/NC(=O)NC23CC4CC(CC(C4)C2)C3)ccc1O,1%,-1%,1%,37*,8,-5%
